These results are taken from PubChem BioAssay.

Active and inactive are the calls of the source. Unless noted, no rule for the calls is given here.

Experiment [1] relates to XIP peptide (Xip251-270) binding. Put plainly: XIP fragment 251-270 binding compounds – biochemical, small-molecule microarray, fluorescence 635/667 nm, 0.1 µg/mL protein, primary screen (AID 1182). Conditions: fluorescent protein binding, 635 nm, higher = more signal, called active from +8 up or from −8 down.
The next experiment has as its system XIP peptide (Xip251-270). The experiment can be described thus: compounds binding XIP fragment 251-270 – biochemical, small-molecule microarray, fluorescence 635/667 nm, 0.5 µg/mL protein, primary screen (AID 1183). Conditions: fluorescence 635 nm, higher = more signal.
Experiment [2] in a line: blood-stage malaria parasite viability loss – strain 3D7, DAPI fluorescence, 100 nL, primary screen (AID 1184).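 Also: parasites grown inside human red blood cells in medium with human serum.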 The following applies: P. falciparum 3D7 growth, 3 d, higher = more signal.
Experiment [3] concerns the target Homeobox protein Hox-A13 (Mus musculus) (UniProt Q62424). The experiment can be described thus: disruptors of Hoxa13 oligonucleotide interaction – biochemical, fluorescence polarization, labeled oligonucleotide, primary screen (AID 1185). Conditions: Hoxa13:DNA binding, 15 min, higher = more signal, called active from +8 up or from −8 down. A general note: Fluorescence polarisation rises when a labelled molecule tumbles more slowly, as on binding a larger partner.

Experiment [4] in a line: blockers of DNA damage checkpoint Chk1 activation – imaging, HeLa, hydroxyurea, phospho-Chk1 antibody, percent positive cells, primary screen (AID 1186). Conditions: hydroxyurea-induced phospho-Chk1 immunofluorescence imaging, higher = more signal.
The nature of experiment [5]: blockers of DNA damage checkpoint Chk1 activation – imaging, HeLa, hydroxyurea, phospho-Chk1 nuclear intensity, primary screen (AID 1187). Conditions: hydroxyurea-induced phospho-Chk1 immunofluorescence imaging, higher = more signal.

Homeobox protein Hox-A13 (Mus musculus), sequence (Q62424 whole entry, looked up): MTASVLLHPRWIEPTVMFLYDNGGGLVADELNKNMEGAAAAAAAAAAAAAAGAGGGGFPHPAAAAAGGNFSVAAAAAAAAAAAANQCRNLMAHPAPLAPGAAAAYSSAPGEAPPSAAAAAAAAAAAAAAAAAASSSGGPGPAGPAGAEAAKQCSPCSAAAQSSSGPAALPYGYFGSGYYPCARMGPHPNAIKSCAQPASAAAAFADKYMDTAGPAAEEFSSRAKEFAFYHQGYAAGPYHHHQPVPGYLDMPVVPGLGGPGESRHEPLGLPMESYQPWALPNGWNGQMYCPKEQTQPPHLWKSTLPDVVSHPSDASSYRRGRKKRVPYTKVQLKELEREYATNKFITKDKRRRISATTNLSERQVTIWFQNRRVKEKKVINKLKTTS

Turning to `C=C[C@H](COC(C)=O)NS(=O)(=O)c1ccc(Br)cc1`, the composite z-score in experiment [1] was -0.111 (inactive); with XIP peptide (Xip251-270), 0.238. The z-score in experiment [2] is 0.463; in experiment [3] it was -0.189 (inactive); in experiment [4], -0.655 (inactive); in experiment [5] it was -0.782 (inactive).

Turning to `CCOC(=O)C[C@H]1[C@H](OC(=O)c2ccccc2-c2ccccc2)[C@@H](NC(=O)CC(C)C)c2cc(OCCCO)ccc2N1C(=O)c1ccc2ccccc2n1`, the composite z-score in experiment [1] is 2.34 (inactive); in the experiment with XIP peptide (Xip251-270), 0.0366. Moreover, the z-score in experiment [2] is 1.65; in experiment [3], -3.94 (inactive); in experiment [4], 0.222 (inactive); in experiment [5] it was -0.537 (inactive).

As to `CCOC(=O)C1=C[C@@H](c2ccccc2)N(S(=O)(=O)c2ccc(C)cc2)[C@H]1c1cccc(Cl)c1`, the composite z-score was 0.526 (inactive) in experiment [1] and 0.803 in the experiment with XIP peptide (Xip251-270). Besides, the z-score was -2.03 in experiment [2], 0.587 (inactive) in experiment [3], 0.289 (inactive) in experiment [4] and 0.284 (inactive) in experiment [5].

Consider `CC(C)(C)OC(=O)CC[C@@]1(C(=O)O)N=C(c2ccc(OCCCO)cc2)O[C@@H]1c1ccccc1`, for which the composite z-score is 0.0877 (inactive) in experiment [1] and 0.84 with XIP peptide (Xip251-270). The z-score in experiment [2] was 0.274; in experiment [3] it was -2.94 (inactive); in experiment [4], -0.0016 (inactive); in experiment [5] it was 0.18 (inactive).

`C=C(/C(=C/C[C@@H](OC(=O)c1ccncc1)c1ccccc1OCCO)c1cc(C(=O)OC)ccc1OC)C(C)C`: the values for the composite z-score (in experiment [1]; with XIP peptide (Xip251-270)) were 0.214 (inactive) and 0.596, respectively. The z-score in experiment [2] is -2.94; in experiment [3], -3.84 (inactive); in experiment [4] it was -1.77 (inactive); in experiment [5] it was -1.86 (inactive).

As for `COC(=O)c1c(CC[C@@H](CO)NC(=O)N[C@H](Cn2cc(-c3ccccc3C)nn2)C(C)C)oc(C(C)=O)c1C(=O)OC`, the values for the composite z-score (in experiment [1]; in the experiment with XIP peptide (Xip251-270)) were -0.0077 (inactive) and -0.0163, respectively. Also, the z-score in experiment [2] was -1.85; in experiment [3], -0.127 (inactive); in experiment [4], 1.16 (inactive); in experiment [5], 0.823 (inactive).

`C=CC[C@@]1(C(=O)O)N=C(c2ccc(OCCCO)cc2)O[C@@H]1c1ccccc1`: the composite z-score was 0.759 (inactive) in experiment [1] and 0.994 in the experiment with XIP peptide (Xip251-270). In addition, the z-score was -0.441 in experiment [2], -4.13 (inactive) in experiment [3], -0.106 (inactive) in experiment [4] and -0.0411 (inactive) in experiment [5].

With `C[C@H]1C2=C3C(CC[C@H]4C(OCc5ccc(F)cc5C(F)(F)F)OC[C@](C)([C@@H]34)N(C(=O)OC(C)(C)C)C2)C2COC(=O)OCC21` (some centres undefined), the composite z-score in experiment [1] is 0.172 (inactive); in the experiment with XIP peptide (Xip251-270), 0.551. The z-score in experiment [2] is -0.121; in experiment [3], -3.49 (inactive); in experiment [4] it was 0.671 (inactive); in experiment [5] it was 0.439 (inactive).

Take `C[C@]1(C(=O)O)c2ccccc2C(=O)N(Cc2ccccc2)[C@H]1c1ccc(CO)cc1`: the composite z-score in experiment [1] was -0.339 (inactive); with XIP peptide (Xip251-270), 0.416. The z-score in experiment [2] was -0.393; in experiment [3], -1.72 (inactive); in experiment [4], -0.107 (inactive); in experiment [5], 0.194 (inactive).

Regarding `CC(C)NC(=O)[C@@]1(C)c2ccccc2C(=O)N(C(C)C)[C@H]1c1ccc(CO)cc1`, the composite z-score was 3.06 (inactive) in experiment [1] and 0.884 in the experiment on XIP peptide (Xip251-270). Moreover, the z-score is -0.568 in experiment [2], -2.26 (inactive) in experiment [3], 0.244 (inactive) in experiment [4] and 0.246 (inactive) in experiment [5].

As to `C=CCNC(=O)[C@@H]1[C@H]2C(=O)O[C@H](c3ccccc3)[C@H](c3ccccc3)N2[C@H](c2ccccc2OCCO)[C@@]12C(=O)N(C(=O)OCCOC)c1ccc(C#CC3=CCCCC3)cc12`, the composite z-score in experiment [1] was 0.0103 (inactive); in the experiment with XIP peptide (Xip251-270) it was 0.769. The z-score is -2.08 in experiment [2], 1.31 (inactive) in experiment [3], -0.136 (inactive) in experiment [4] and -0.103 (inactive) in experiment [5].

For `C=CCOC(=O)[C@@H]1[C@H]2C(=O)O[C@H](c3ccccc3)[C@H](c3ccccc3)N2[C@H](c2ccc(OCCOC(=O)[C@H]3C[C@H]4C(=O)N[C@@H](CCCCN(C)C)C(=O)N4[C@H]3c3cccc(OCCO)c3)cc2)[C@@]12C(=O)Nc1ccc(I)cc12`, the composite z-score was 1.78 (inactive) in experiment [1] and 0.817 in the experiment with XIP peptide (Xip251-270). The z-score in experiment [2] was -1.65; in experiment [3], -0.599 (inactive); in experiment [4], -0.426 (inactive); in experiment [5], -0.588 (inactive).

`C=CCOC(=O)[C@@H]1[C@H]2C(=O)O[C@H](c3ccccc3)[C@H](c3ccccc3)N2[C@H](c2ccc(OCCOC(=O)[C@H]3C[C@H]4C(=O)N[C@@H](CC(C)C)C(=O)N4[C@H]3c3ccc(O)cc3)cc2)[C@@]12C(=O)Nc1ccc(I)cc12`: the results for the composite z-score (in experiment [1]; in the experiment with XIP peptide (Xip251-270)) were 0.234 (inactive) and 0.828, respectively. For the same compound, the z-score is -1.79 in experiment [2], 0.981 (inactive) in experiment [3], -0.25 (inactive) in experiment [4] and -0.115 (inactive) in experiment [5].

As for `C=CCN1C(=O)[C@@]2(CCC(=O)OC(C)(C)C)N=C(c3ccc(OCCCO)cc3)O[C@H]2c2ccccc21`, the composite z-score in experiment [1] was 0.841 (inactive); in the experiment on XIP peptide (Xip251-270), 0.473. Besides, the z-score is -1.95 in experiment [2], -0.861 (inactive) in experiment [3], -0.239 (inactive) in experiment [4] and -0.351 (inactive) in experiment [5].
